The text below walks through data of PubChem BioAssay.

Test [1] is described as follows: yeast TOR pathway RPL19A-GFP modulators, primary screen, cell-based, S. cerevisiae, multiplex flow cytometry (AID 1862; in the data active = percent of DMSO control GFP below about 86%;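 also: lower values mimic rapamycin by blocking the RPL19A rise seen in DMSO cells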). Conditions: S. cerevisiae RPL19A-GFP strain, flow cytometry fluorescence, 3 h; at 10 µM; stronger effect = lower value.
The nature of test [2]: modulators of MEP2-GFP levels in yeast, primary screen, S. cerevisiae, multiplex flow cytometry (AID 1867;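 active = GFP response, as percent of the DMSO control, above the screen-wide mean plus 3 SD, about 139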;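 also: median GFP channel fluorescence of barcode-gated MEP2-GFP cells measured by flow cytometry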). Conditions: S. cerevisiae MEP2-GFP strain, 3 h, at 10 µM, stronger effect = higher value, 100% means same as DMSO wells. (In general: Flow cytometry measures light scatter and fluorescence of single cells or particles in a stream.)
Test [3] in a line: modulators of CIT2-GFP expression in yeast, primary screen, S. cerevisiae, GFP fusion, multiplex flow cytometry (AID 1870;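 active = percent response above a set limit, the screen-wide mean plus 3 SD, cut at about 130% in these data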;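 also: barcoded CIT2-GFP strain pooled with four other GFP strains with rapamycin as positive control; median GFP fluorescence per well over plate mean of DMSO wells so 100% = DMSO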). Conditions: 3 h, at 10 µM, stronger effect = higher value.
A short description of test [4]: modulators of LAP4-GFP expression in yeast, primary screen, S. cerevisiae, multiplex flow cytometry (AID 1873;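 active = GFP signal, as percent of the solvent control, above the screen mean plus 3 SD, about 149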). Conditions: 3 h, at 10 µM, stronger effect = higher value.
Test [5] in a line: modulators of AGP1-GFP expression in yeast TOR pathway, primary screen, cell-based, multiplex flow cytometry, S. cerevisiae (AID 1887;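 active = GFP signal above the screen-wide mean plus 3 SD, that is over about 124.5% of the solvent control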;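 also: AGP1-GFP fusion strain of S. cerevisiae within a five-strain barcoded multiplex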). Conditions: 3 h, at 10 µM, stronger effect = higher value.
Test [6] in a line: inhibitors of CD8+ T cell-vesicle binding, pilot screen, LFA-1/ICAM-1 modulator project, MLPCN validation set, flow cytometry (AID 2523;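 active = response below a set limit, under 55% cells CD8-positive and vesicle-bound, and CD8 cells' 90th-percentile brightness under 279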;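 as to vesicle binding response: mean PE anti-B7-1 fluorescence of CD8+ cells relative to row control; 100% = QL9-loaded vesicles with DMSO vehicle in the same plate row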). Conditions: 2C mouse CD8+ T cells, at 7 µM, stronger effect = lower value; double positive events: measured here: CD8+/vesicle+ event percentage.
The target in test [7] is Integrin beta-1 (Homo sapiens) + Integrin alpha-4 (Homo sapiens) (UniProt P13612+P05556). As to the kind of experiment: inhibition of HUTS-21 binding to VLA-4, pilot screen, VLA-4 allosteric modulator project, U937 cells, HUTS-21 mAb, flow cytometry, validation set (AID 2674;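 active = inhibition above 50%, about 3 SD of the validation set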;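 also: antibody binding induced by the VLA-4 ligand LDV present at three times its Kd; 0% = LDV ligand with antibody and no compound and 100% = antibody without LDV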). Conditions: HUTS-21 LIBS mAb binding, at 6.7 µM, stronger effect = higher value, binding induced by LDV ligand.

Test [8] can be described thus: superoxide lowering in aged yeast cells, pilot screen, validation compound set (AID 2706;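 active = superoxide response below 65% of plate, a cut near 3 SD across the whole screen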;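 also: yeast exposed to compound for one week at 30 degrees C before staining; 100% = mean of all compound wells on the same plate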). Conditions: S. cerevisiae aging, superoxide DHE fluorescence; at 10 µM, stronger effect = lower value.
The target in test [9] is Beta-adrenergic receptor kinase 1 (Homo sapiens) (UniProt P25098). In words: GRK2 binders displacing RNA aptamer, biochemical, validation, human GRK2, bead flow cytometry (AID 488806;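 active = aptamer binding inhibition above 30%, about 3 SD of noise from non-fluorescent compounds; inactive = inhibition at or below 30%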). Conditions: bead-bound GRK2, FAM-aptamer displacement, at 10 µM, stronger effect = higher value.
The target in test [10] is AP-2 complex subunit beta (Homo sapiens) (UniProt P63010). As to the kind of experiment: inhibitors of arrestin peptide binding to AP2, pilot screen, biochemical, validation set, GST-AP2 beads, flow cytometry (AID 504541;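 active = inhibition above 54%, about 3 SD of non-fluorescent compounds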;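 also: AP2 carries R879A mutation and is captured from E. coli lysate; bead-bound FITC arrestin peptide fluorescence measuring arrestin peptide binding to AP2; 0% = DMSO wells and 100% = excess unlabeled arrestin peptide control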). Conditions: FITC arrestin peptide, at 10 µM, stronger effect = higher value, AP2 beta2 appendage fragment, R879A mutant.
Test [11] can be described thus: yeast V-ATPase proton transport modulators, S. cerevisiae, pHLuorin, HTS validation (AID 504600).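 Also: plate controls were DMSO for no effect and reference compound for full effect.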 Conditions: S. cerevisiae pHLuorin cytosolic pH, at 10 µM, stronger effect = higher value.
Test [12] has as its system anti-desmoglein-3 scFv antibody binding to human DSG3. As to the kind of experiment: inhibitors of anti-DSG3 scFv binding to DSG3, pilot screen, biochemical, validation compound set, bead-based, flow cytometry (AID 588368;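 active = binding below the plate cutoff, the plate median minus 3 SD, with a reading above zero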;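 also: signal is the median channel fluorescence of bead-bound GFP antibody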). Conditions: Protein G beads, DSG3-Fc, scFv-GFP binding, at 10 µM, stronger effect = lower value.
Test [13] can be described thus: inhibitors of fungal efflux pumps CDR1, CDR2, MDR1, pilot screen, validation compound set, multiplex, phenotypic (AID 588506;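 active = efflux inhibition above 0.42, the validation set average plus 4 SD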;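 also: Nile Red retained in cells so higher fluorescence means more efflux inhibition; 0 = negative control wells and 1 = enniatin B 25 µM full block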). Conditions: S. cerevisiae pump-expressing triplex, Nile Red efflux flow cytometry; at 10 µM; stronger effect = higher value; the pumps come from Candida albicans.
The target in test [14] is ATP-binding cassette sub-family B member 6 (Homo sapiens) (UniProt Q9NP58). As to the kind of experiment: ABCB6 transporter inhibitors, pilot screen, K562-ABCB6 cells, flow cytometry, validation set (AID 588550;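 active = inhibition above the screen-wide mean plus 3 SD, about 51%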;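 also: 0% = DMSO wells and 100% = benzethonium chloride 70 µM positive control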). Conditions: K562-ABCB6 porphyrin accumulation, 1 h, at 10 µM, stronger effect = higher value.
Test [15] is described as follows: promoters of myeloid differentiation in arrested cells, primary screen, cell-based, GFP/MAC1 double positive, flow cytometry, validation set (AID 588685;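 active = differentiation response of at least 50%, scaled between solvent and reference control, from cells with both markers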;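 also: compound exposure lasts four days before antibody staining and flow analysis; 0% = DMSO wells and 100% = 5 µM fulvestrant positive control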). Conditions: ER-HoxA9 marrow cells, stronger effect = higher value, normalized: vehicle 0, fulvestrant 100.

Inconclusive results are not listed. Active and inactive are the calls of the source. Rule as the data show it, unless noted: active = response above about 15%; inactive = the rest.

Chain of ATP-binding cassette sub-family B member 6 (Homo sapiens) (Q9NP58 whole entry, looked up): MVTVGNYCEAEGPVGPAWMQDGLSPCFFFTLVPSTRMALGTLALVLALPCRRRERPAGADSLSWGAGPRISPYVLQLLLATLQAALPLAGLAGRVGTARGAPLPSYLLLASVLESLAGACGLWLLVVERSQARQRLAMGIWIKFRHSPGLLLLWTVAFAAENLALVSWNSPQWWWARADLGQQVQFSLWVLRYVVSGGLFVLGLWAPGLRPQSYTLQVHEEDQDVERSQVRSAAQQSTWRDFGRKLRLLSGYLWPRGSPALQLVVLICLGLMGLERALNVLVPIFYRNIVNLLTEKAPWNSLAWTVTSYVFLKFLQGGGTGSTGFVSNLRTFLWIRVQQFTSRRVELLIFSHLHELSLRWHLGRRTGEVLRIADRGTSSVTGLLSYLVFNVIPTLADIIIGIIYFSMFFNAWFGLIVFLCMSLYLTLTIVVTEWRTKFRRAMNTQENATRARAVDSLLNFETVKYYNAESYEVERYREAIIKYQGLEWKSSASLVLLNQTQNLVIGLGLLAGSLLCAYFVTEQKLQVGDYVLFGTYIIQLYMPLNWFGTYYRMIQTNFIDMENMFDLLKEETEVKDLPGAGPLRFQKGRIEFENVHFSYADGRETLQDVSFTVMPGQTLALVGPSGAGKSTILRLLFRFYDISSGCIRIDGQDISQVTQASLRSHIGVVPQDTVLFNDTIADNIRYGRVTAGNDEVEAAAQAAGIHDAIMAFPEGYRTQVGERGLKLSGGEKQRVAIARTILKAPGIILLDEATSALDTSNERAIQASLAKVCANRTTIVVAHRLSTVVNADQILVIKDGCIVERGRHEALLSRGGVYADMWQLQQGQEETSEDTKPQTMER
Chain of Integrin beta-1 (Homo sapiens) + Integrin alpha-4 (Homo sapiens) (P05556 whole entry, looked up): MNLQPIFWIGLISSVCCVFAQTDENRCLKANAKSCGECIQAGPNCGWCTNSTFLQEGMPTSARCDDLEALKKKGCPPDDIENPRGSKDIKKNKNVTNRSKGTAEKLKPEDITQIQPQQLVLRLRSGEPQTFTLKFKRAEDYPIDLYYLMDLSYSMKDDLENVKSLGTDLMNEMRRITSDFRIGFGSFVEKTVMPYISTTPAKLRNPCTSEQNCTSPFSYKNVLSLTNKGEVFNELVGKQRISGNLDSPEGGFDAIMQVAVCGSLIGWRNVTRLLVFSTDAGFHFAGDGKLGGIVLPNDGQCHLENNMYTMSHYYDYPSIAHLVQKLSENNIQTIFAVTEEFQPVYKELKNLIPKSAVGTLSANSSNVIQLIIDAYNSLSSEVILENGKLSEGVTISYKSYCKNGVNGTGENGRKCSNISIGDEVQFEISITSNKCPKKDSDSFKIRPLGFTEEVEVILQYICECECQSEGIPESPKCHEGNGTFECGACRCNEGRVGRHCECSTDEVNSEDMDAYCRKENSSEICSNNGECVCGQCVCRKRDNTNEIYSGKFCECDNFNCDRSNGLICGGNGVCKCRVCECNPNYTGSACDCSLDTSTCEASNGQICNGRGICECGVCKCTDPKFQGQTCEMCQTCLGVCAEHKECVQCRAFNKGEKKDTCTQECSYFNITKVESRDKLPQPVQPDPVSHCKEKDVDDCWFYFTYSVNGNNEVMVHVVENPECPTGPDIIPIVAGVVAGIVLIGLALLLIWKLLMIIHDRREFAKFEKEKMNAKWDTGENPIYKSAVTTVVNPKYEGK
Chain of Integrin beta-1 (Homo sapiens) + Integrin alpha-4 (Homo sapiens) (P13612 whole entry, looked up): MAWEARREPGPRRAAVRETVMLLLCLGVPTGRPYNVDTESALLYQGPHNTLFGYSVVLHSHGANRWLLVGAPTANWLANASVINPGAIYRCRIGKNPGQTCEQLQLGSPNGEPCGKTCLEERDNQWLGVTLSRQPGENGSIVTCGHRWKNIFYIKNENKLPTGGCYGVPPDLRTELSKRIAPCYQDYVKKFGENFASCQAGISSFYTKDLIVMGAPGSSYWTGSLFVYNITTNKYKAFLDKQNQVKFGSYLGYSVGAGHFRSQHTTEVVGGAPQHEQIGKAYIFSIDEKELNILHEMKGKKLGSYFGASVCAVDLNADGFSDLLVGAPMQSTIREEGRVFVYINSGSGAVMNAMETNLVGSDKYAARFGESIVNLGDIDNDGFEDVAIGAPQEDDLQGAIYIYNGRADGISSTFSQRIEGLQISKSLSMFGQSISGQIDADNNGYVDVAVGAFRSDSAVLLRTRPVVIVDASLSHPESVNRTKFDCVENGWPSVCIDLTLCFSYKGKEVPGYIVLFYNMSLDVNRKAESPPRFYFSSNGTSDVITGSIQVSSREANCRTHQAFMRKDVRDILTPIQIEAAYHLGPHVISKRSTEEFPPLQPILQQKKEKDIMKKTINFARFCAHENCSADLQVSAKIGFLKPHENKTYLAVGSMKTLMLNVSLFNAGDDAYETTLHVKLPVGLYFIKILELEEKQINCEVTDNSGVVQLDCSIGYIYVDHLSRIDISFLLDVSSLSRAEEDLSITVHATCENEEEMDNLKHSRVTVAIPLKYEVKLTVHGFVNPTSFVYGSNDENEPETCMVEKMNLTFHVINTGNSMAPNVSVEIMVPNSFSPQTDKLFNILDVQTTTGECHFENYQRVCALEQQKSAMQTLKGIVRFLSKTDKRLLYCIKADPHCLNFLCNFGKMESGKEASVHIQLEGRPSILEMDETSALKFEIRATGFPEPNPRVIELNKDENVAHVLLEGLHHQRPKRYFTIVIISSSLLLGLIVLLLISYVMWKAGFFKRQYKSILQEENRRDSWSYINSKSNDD
Chain of Beta-adrenergic receptor kinase 1 (Homo sapiens) (P25098 whole entry, looked up): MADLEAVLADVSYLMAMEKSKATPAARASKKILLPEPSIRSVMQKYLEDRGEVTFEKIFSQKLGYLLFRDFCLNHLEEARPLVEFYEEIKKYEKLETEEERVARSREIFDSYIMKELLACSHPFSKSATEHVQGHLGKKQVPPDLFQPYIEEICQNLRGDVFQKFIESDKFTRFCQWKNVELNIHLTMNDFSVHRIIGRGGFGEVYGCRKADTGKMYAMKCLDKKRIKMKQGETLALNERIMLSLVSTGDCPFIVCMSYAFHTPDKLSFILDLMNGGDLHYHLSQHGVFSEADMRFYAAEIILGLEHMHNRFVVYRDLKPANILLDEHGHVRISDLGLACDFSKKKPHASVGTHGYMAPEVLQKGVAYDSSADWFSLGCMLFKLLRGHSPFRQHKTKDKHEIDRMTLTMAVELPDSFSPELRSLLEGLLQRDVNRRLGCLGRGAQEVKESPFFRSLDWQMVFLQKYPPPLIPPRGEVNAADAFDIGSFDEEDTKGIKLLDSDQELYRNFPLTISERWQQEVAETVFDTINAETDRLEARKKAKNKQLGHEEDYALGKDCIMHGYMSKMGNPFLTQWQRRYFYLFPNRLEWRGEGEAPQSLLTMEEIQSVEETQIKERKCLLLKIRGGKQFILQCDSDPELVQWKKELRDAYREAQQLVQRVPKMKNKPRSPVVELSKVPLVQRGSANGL
Chain of AP-2 complex subunit beta (Homo sapiens) (P63010 whole entry, looked up, the tested form may be a part, one chain of several): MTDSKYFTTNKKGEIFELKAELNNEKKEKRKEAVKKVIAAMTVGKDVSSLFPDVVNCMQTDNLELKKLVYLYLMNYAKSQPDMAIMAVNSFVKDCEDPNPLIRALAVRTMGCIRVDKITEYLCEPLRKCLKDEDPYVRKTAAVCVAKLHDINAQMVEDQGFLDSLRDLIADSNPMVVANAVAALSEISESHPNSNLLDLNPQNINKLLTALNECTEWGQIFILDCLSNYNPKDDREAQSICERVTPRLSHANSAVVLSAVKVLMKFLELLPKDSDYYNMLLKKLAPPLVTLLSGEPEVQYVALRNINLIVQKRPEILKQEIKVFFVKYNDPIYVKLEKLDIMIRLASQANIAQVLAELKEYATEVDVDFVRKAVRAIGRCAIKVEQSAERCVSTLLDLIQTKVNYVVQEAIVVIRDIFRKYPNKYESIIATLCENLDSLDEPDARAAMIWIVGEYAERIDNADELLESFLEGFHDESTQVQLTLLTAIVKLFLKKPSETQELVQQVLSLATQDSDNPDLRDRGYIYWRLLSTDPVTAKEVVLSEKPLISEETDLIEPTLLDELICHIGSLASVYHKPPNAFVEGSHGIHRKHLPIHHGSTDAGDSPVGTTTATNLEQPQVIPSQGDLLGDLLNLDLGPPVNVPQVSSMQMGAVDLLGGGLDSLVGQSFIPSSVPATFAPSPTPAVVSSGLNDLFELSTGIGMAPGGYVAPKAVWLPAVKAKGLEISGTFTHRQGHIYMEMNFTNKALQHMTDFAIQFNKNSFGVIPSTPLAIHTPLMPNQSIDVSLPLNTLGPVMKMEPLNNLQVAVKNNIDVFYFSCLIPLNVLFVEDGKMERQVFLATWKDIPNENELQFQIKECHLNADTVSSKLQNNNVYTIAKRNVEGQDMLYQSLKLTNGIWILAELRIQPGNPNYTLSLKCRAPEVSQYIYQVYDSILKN

In the case of `COc1ccc(CCNC(=S)NC(=O)/C=C/c2ccc(C)cc2)cc1OC`, in test [1], the percent of DMSO control GFP is 101% (inactive). The GFP response vs DMSO in [2] was 107% (inactive); in test [4], 103% (inactive). The percent response of DMSO control in test [3] is 106% (inactive). For the same compound, the GFP response, % of DMSO in [5] is 95.4% (inactive). In [6], this compound returned a double positive events of 51.6%. Further, the vesicle binding response in test [6] is 136% (inactive). The results for the inhibition in [7], in test [10] and in test [14] were 3.49% (inactive), 13.3% (inactive) and 4% (inactive), respectively. Besides, in [8], the superoxide response (% of plate) was 98.2% (inactive). The aptamer binding inhibition in [9] is 2% (inactive). In addition, the response in [11] was -1.1% (inactive). Moreover, the binding (% of control) in test [12] is 106% (inactive). Moreover, the efflux inhibition (fraction of control) in [13] is 0.22 (inactive). Besides, the differentiation response in test [15] was -8.27% (inactive).

Turning to `C[N+]12CCC(CC1)C(OC(=O)C(O)(c1ccccc1)c1ccccc1)C2` (stereo not given), in test [1], the percent of DMSO control GFP is 96.8% (inactive). In addition, the values for the GFP response vs DMSO in [2] and in test [4] were 96.9% (inactive) and 100% (inactive), respectively. In addition, the percent response of DMSO control in test [3] was 99.8% (inactive). In addition, the GFP response, % of DMSO in test [5] was 95.8% (inactive). Further, the double positive events in [6] was 60.6%. In addition, in [6], the vesicle binding response is 211% (inactive). The inhibition in [7] was 2.56% (inactive); in [10], -2.25% (inactive); in test [14], 10% (inactive). For the same compound, the superoxide response (% of plate) in test [8] is 104% (inactive). Also, the aptamer binding inhibition in [9] was -2% (inactive). The response in test [11] was 2.36% (inactive). In addition, the binding (% of control) in [12] was 102% (inactive). Moreover, in [13], the efflux inhibition (fraction of control) was -0.35 (inactive). In test [15], the differentiation response is -21.2% (inactive).

For `c1ccc2c3c(c(CN4CCCCC4)cc2c1)COC3`, in [1], the percent of DMSO control GFP is 109% (inactive). Also, the GFP response vs DMSO in test [2] was 116% (inactive); in test [4], 122% (inactive). Further, the percent response of DMSO control in test [3] is 127% (active). The GFP response, % of DMSO in test [5] is 104% (inactive). In test [6], this compound showed a double positive events of 38%. Besides, the vesicle binding response in test [6] is 176% (inactive). Also, the inhibition in test [7] was -8.64% (inactive); in test [10] it was -17.7% (inactive); in [14] it was 11% (inactive). For the same compound, the superoxide response (% of plate) in [8] was 116% (inactive). Further, the aptamer binding inhibition in test [9] was -6% (inactive). Also, the response in test [11] is 4.2% (inactive). Moreover, the binding (% of control) in [12] is 107% (inactive). The efflux inhibition (fraction of control) in test [13] was -0.12 (inactive). For the same compound, the differentiation response in test [15] is -14.7% (inactive).

In the case of `NC(=O)OCC(COC(N)=O)c1ccccc1`, the percent of DMSO control GFP in test [1] is 104% (inactive). Besides, the GFP response vs DMSO is 98.9% (inactive) in test [2] and 92.3% (inactive) in test [4]. Also, in test [3], the percent response of DMSO control is 102% (inactive). Moreover, in [5], the GFP response, % of DMSO is 103% (inactive). Besides, in test [6], the double positive events is 58.1%. In test [6], the vesicle binding response was 160% (inactive). Besides, the inhibition in test [7] was 1.62% (inactive); in [10], -15.7% (inactive); in test [14], 5% (inactive). Besides, the superoxide response (% of plate) in [8] was 92.5% (inactive). Moreover, the aptamer binding inhibition in test [9] was 4% (inactive). Also, the response in [11] is -9.57% (inactive). Besides, the binding (% of control) in test [12] is 103% (inactive). For the same compound, in test [13], the efflux inhibition (fraction of control) is -0.09 (inactive). Moreover, the differentiation response in [15] is -1.82% (inactive).

Regarding `CN1CCC(=C2c3ccccc3C=Cc3ccccc32)CC1`, in [1], the percent of DMSO control GFP was 98.8% (inactive). For the same compound, the GFP response vs DMSO is 99.9% (inactive) in [2] and 104% (inactive) in [4]. Moreover, the percent response of DMSO control in test [3] was 105% (inactive). Moreover, the GFP response, % of DMSO in test [5] is 99.7% (inactive). The compound further had a double positive events in [6] of 62.8%. Moreover, in [6], the vesicle binding response was 194% (inactive). In addition, the inhibition in [7] was 13.8% (inactive); in test [10], 24.3% (inactive); in test [14] it was 8% (inactive). The superoxide response (% of plate) in [8] is 88.8% (inactive). Besides, in test [9], the aptamer binding inhibition is -3% (inactive). The response in [11] is -5.41% (inactive). The binding (% of control) in test [12] was 97.2% (inactive). Further, the efflux inhibition (fraction of control) in test [13] is -0.09 (inactive). In addition, the differentiation response in test [15] was -29.3% (inactive).

As a reminder, the inhibition is the drop in the measured response relative to a control, in per cent.
